The results in this text go back to PubChem BioAssay.

Records with an inconclusive call do not appear. Calls of active or inactive are those of the source.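 The calls were made as follows, unless noted: active = cell viability at or below a set limit in both duplicate runs, the limit being the all-compound median minus 4 SD (cut at about 23% in these data, passing the limit was not always enough); inconclusive = no clear call, values can overlap the other calls; inactive = the rest.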

A short description of assay [1]: Her2 expression decrease, cell viability multiplex – SKBR3 breast tumor cells, AlphaScreen, ATP viability, primary screen (AID 461;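 active = Her2 level under about 52% in both replicate screens, with viability over 70% of control, limit read from the data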;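 as to Her2 level: lower value means less Her2 protein in the cells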;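 as to viability: percent of carrier control wells set as 100% viability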). The following applies: SKBR3 Her2 protein level, 18-24 h, measured here: SKBR3 viability, ATP luminescence, at 10 µM.
Assay [2] deals with Receptor tyrosine-protein kinase erbB-2 (Homo sapiens) (UniProt P04626). Described as above. As to conditions: 18-24 h, at 10 µM, stronger effect = lower value.
Sequence of Receptor tyrosine-protein kinase erbB-2 (Homo sapiens) (P04626 whole entry, looked up): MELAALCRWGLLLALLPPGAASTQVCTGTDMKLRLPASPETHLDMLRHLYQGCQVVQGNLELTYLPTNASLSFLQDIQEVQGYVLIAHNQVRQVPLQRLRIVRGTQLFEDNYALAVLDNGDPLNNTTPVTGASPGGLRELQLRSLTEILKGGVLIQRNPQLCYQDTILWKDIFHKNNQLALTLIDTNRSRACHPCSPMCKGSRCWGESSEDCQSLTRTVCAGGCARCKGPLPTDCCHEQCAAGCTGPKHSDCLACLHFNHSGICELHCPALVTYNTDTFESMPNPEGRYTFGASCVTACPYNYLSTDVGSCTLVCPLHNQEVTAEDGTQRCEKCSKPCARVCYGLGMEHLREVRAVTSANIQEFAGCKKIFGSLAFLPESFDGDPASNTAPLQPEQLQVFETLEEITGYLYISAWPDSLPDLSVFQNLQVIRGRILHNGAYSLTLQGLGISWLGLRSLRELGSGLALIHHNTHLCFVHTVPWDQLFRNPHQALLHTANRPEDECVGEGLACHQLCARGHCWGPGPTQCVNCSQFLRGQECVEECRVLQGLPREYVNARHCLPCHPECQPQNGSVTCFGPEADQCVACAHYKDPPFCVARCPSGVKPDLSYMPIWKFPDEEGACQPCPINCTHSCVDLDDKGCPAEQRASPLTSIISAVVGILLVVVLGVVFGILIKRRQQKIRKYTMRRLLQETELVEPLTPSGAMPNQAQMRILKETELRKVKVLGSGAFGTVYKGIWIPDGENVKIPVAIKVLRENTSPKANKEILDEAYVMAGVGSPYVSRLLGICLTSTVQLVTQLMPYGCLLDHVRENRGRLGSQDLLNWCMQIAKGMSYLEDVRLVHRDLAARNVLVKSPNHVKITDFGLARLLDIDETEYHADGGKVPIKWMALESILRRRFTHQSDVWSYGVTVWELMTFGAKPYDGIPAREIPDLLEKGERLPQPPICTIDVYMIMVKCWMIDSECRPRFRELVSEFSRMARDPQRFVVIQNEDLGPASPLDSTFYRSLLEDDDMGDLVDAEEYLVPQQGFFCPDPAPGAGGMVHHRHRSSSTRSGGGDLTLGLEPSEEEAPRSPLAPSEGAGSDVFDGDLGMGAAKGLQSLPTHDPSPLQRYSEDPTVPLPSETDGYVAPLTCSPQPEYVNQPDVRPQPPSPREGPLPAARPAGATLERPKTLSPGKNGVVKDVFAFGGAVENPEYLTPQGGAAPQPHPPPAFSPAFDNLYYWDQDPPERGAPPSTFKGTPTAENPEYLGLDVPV
Assay [3] in a line: reduced viability of SK-BR-3 breast cancer cells – cell-based, 24 h, human, pilot screen (AID 572;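 active = viability at or below 10% of carrier control in both of two separate runs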;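 also: compound exposure lasted between 18 and 24 h rather than exactly 24 h; 100% = carrier-treated control wells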). The following applies: SK-BR-3 viability, CellTiter-Glo luminescence, at 10 µM, stronger effect = lower value.
Assay [4] can be described thus: HUVEC growth inhibition – cell-based, human, primary screen (AID 575;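 active = viability at or below 30% in both replicate assays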;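 also: 100% = median of untreated cell wells with 0.1% DMSO on each plate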). As to conditions: HUVEC proliferation, CellTiter-Glo luminescence, 72 h; at 10 µM; stronger effect = lower value.
Assay [5] in a line: H69AR cell proliferation blockers – human, duplicate replicates, primary screen (AID 580;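 active = viability at or under a set limit in both replicates, limit being median viability minus 3 SD, cut at about 48% in these data, passing the limit was not always enough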;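 also: 100% = mean luminescence of untreated wells and 0% = no signal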). The following applies: H69AR lung tumor cells viability, ATP luminescence, 72 h; at 10 µM; stronger effect = lower value.
Assay [6] in a line: MRP1 drug-resistance reversers in H69AR cells – cell-based, doxorubicin co-treatment, pilot screen (AID 601;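 active = viability loss from added drug above about 55%, and viability with drug at most 40%, in both replicates, limit read from the data, passing the limit was not always enough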). The following applies: CellTiter-Glo, 72 h, at 10 µM; for differential viability (reversal): stronger effect = higher value.
Assay [7] in a line: yeast transport mutant growth inhibition pilot in 384-well plates, post-Golgi transport modulator project (AID 636; in the data active = inhibition above about 31%). As to conditions: absorbance 615 nm, about 18 h, stronger effect = higher value.
A short description of assay [8]: growth suppression of yeast trafficking mutant, preliminary HTS, modulators of trafficking downstream of Golgi apparatus project, 1536-format plate, OD 615 nm (AID 637; in the data active = inhibition above about 30%). As to conditions: yeast transport mutant growth, absorbance 615 nm, 18 h; stronger effect = higher value.
Assay [9] is described as follows: S. cerevisiae growth inhibition in permissive medium (OD615), pilot counter-assay for S. cerevisiae lifespan shortening project, permissive growth control (AID 705;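 active = growth inhibition above 25% in both replicates, a cutoff set 3 SD above the mean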). The following applies: OD615, 24 h, at 10 µM, stronger effect = higher value.
Assay [10] can be described thus: S. cerevisiae growth inhibition in restrictive medium, OD615, pilot screen, restrictive growth control, yeast lifespan reduction project (AID 706;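 active = growth inhibition above a set limit, 3 SD over mean compound inhibition, in both replicates, cut at about 43% in these data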;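 also: modified DeaD lifespan yeast strain shifted to restrictive glucose medium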). As to conditions: OD615, 48 h, at 10 µM, stronger effect = higher value.
A short description of assay [11]: doxorubicin toxicity protection in MRP-1 cells – H69AR cells, CellTiter-Glo, duplicate, MRP-1 activator project, pilot screen (AID 807;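 active = viability increase at or above a cutoff of the median across tested compounds plus 3 SD, cut at about 8.5% in these data, passing the limit was not always enough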;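 also: compound pretreatment 18-22 h then 72 h combined with doxorubicin; 0% = doxorubicin alone and 100% = vehicle without doxorubicin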). The following applies: H69AR viability with doxorubicin, CellTiter-Glo luminescence; at 10 µM; stronger effect = higher value.
A short description of assay [12]: viability of HCT116 without oncogenic beta-catenin – human colon tumor cells, pilot screen (AID 823).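 Also: 0% = wells killed by 20 µM Hyamine and 100% = untreated DMSO cell wells.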 As to conditions: HCT116 beta-catenin knockout viability, CellTiter-Glo, 60 h; at 10 µM; stronger effect = lower value.
A short description of assay [13]: viability of PTEN-null HCT116 cells – cell-based, HCT116 clonal line, CellTiter-Glo, pilot screen (AID 824;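 active = viability at or below 27.92% in each of two runs, the all-compound median minus 4 SD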;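 also: 0% = 20 µM Hyamine control and 100% = vehicle cell control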). The following applies: HCT116 PTEN-deleted viability, 60 h, at 10 µM, stronger effect = lower value.
Assay [14] is described as follows: RAM pathway blockade in budding yeast – dse1pr::URA3 reporter, 5-FOA selection, pilot screen (AID 869;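 active = inhibition over a set limit, the all-compound mean plus 3 SD, in both replicate runs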;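 also: 0% = DMSO wells with no growth and 100% = 10 µM 1-NA-PP1 with full growth; RAM network block rescues cells from 5-FOA so hits raise OD615 growth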). The following applies: S. cerevisiae dse1pr::URA3 5-FOA growth, OD615, 2 d; at 10 µM; stronger effect = higher value; strain carries analog-sensitive mutant Cbk1 kinase.
Assay [15] is described as follows: RAM signaling pathway blockade in yeast – S. cerevisiae, Pdr1DBD-CYC8 efflux-inhibited sensitized strain, primary screen (AID 1298;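 active = RAM network inhibition above 8.4% in each of two replicates, 3 SD over the compound average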;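 also: 0% = DMSO untreated cells without growth and 100% = 10 µM 1-NA-PP1 full growth; higher means more yeast growth rescued from 5-FOA killing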). As to conditions: S. cerevisiae cbk1-as DSE1-URA3 strain, 5-FOA growth OD615, 2 d; at 50 µM; stronger effect = higher value.
[16] abbreviates: H69AR cells + 2 uM doxorubicin, measured here: viability with 2 uM doxorubicin, stronger effect = lower value.
The mark [17] stands for this setting: H69AR cells, compound alone cytotoxicity.

`CC(=O)OCCNc1cc(N2CCN(C)CC2)c2noc3c2c1C(=O)c1ccccc1-3`: the viability is 83% in assay [1]; 83% (inactive) in assay [3]; 68.9% (inactive) in assay [4]; 66.9% (inactive) in assay [5]; 75.4% in assay [6] (setting [16]); 66.9% in [6] (setting [17]). The viability in [12] is 76.8% (inactive); in [13], 73% (inactive). Further, the Her2 level in assay [2] was 102% (inactive). Further, the differential viability (reversal) in assay [6] (H69AR cells + 2 uM doxorubicin) was -8.49% (inactive). For the same compound, the inhibition in [7] was -1.54% (inactive); in assay [8] it was 3.33% (inactive); in [14] it was 8.66% (active). Also, the growth inhibition in assay [9] was -7.97% (inactive); in assay [10] it was -9.2% (inactive). Also, in assay [11], the viability increase is -6.89% (inactive). The RAM network inhibition in assay [15] is 12.4% (inactive).

For the compound `Cc1cccc(C(=O)N2CCN(C(=O)c3cccc(C)c3)C(C)C2)c1` (stereo not drawn), the viability in assay [1] was 110%; in assay [3], 110% (inactive); in [4], 107% (inactive); in [5], 90.3% (inactive); in assay [6] (setting [16]) it was 87.7%; in assay [6] (setting [17]), 90.3%. Besides, the results for the viability in [12] and in [13] were 95.9% (inactive) and 96.2% (inactive), respectively. Also, in assay [2], the Her2 level is 116% (inactive). In [6] (H69AR cells + 2 uM doxorubicin), the differential viability (reversal) was 2.61% (inactive). Moreover, the inhibition was -1.76% (inactive) in [7], 24.8% (inactive) in [8] and 0.75% (inactive) in assay [14]. In addition, the figures for the growth inhibition in [9] and in [10] were -19.2% (inactive) and -9.12% (inactive), respectively. Further, the viability increase in [11] was 0.74% (inactive). The RAM network inhibition in assay [15] was 0.55% (inactive).

Turning to `CCOCCOc1nc2c(c(=O)n(C)c(=O)n2C)n1Cc1ccc(C)cc1`, the viability in assay [1] is 83%; in [3], 83% (inactive); in [4], 94.5% (inactive); in assay [5], 90.8% (inactive); in [6] (setting [16]), 95.4%; in assay [6] (setting [17]), 90.8%. In addition, the viability in [12] is 82.3% (inactive); in [13], 79% (inactive). Also, in [2], the Her2 level was 113% (inactive). In addition, the differential viability (reversal) in [6] (H69AR cells + 2 uM doxorubicin) was -4.61% (inactive). Further, the inhibition is 0.27% (inactive) in assay [7], 4.33% (inactive) in assay [8] and 2.64% (inactive) in [14]. Further, the growth inhibition in [9] is 3.97% (inactive); in assay [10] it was -4.73% (inactive). Moreover, the viability increase in assay [11] is 0.37% (inactive). Further, in assay [15], the RAM network inhibition was 2.08% (inactive).

On to `CCCCN(C(=O)c1ccc(Cl)cc1)C1CC2CCC(C1)N2C` (stereo not drawn), for which the viability in assay [1] was 87.5%; in assay [3] it was 87.5% (inactive); in assay [4], 78.2% (inactive); in [5], 85.1% (inactive); in assay [6] (setting [16]) it was 81.2%; in assay [6] (setting [17]), 85.1%. Besides, the figures for the viability in assay [12] and in assay [13] were 85.3% (inactive) and 89.3% (inactive), respectively. In addition, the Her2 level in assay [2] was 120% (inactive). In [6] (H69AR cells + 2 uM doxorubicin), the differential viability (reversal) was 3.96% (inactive). Further, the inhibition in assay [7] was -5.6% (inactive); in [8], -4% (inactive); in [14] it was 1.62% (inactive). Further, the growth inhibition was -9.97% (inactive) in assay [9] and 1.71% (inactive) in assay [10]. Further, the viability increase in assay [11] is -2.41% (inactive). Also, the RAM network inhibition in [15] is -0.05% (inactive).

Turning to `CCOc1cccc(C(=O)N2CCCCC2c2cccnc2)c1` (stereo not drawn), the viability in assay [1] was 98.5%; in [3], 98.5% (inactive); in [4], 101% (inactive); in assay [5] it was 110% (inactive); in assay [6] (setting [16]), 99.6%; in [6] (setting [17]), 110%. Besides, the viability in [12] is 101% (inactive); in assay [13], 95.2% (inactive). Moreover, the Her2 level in assay [2] is 96.5% (inactive). Further, the differential viability (reversal) in [6] (H69AR cells + 2 uM doxorubicin) was 10.3% (inactive). Also, the inhibition in assay [7] was -0.93% (inactive); in assay [8], -1.13% (inactive); in assay [14], 0.635% (inactive). In addition, the results for the growth inhibition in assay [9] and in assay [10] were -4.46% (inactive) and -2.66% (inactive), respectively. For the same compound, the viability increase in assay [11] was -1.99% (inactive). Also, in assay [15], the RAM network inhibition is 1.95% (inactive).

In the case of `Cn1c(C(=O)NCCCN2CCCCCC2)cc2c(=O)n(C)c3ccccc3c21`, the viability is 80% in assay [1]; 80% (inactive) in [3]; 91.2% (inactive) in assay [4]; 87.2% (inactive) in assay [5]; 75.1% in assay [6] (setting [16]); 87.2% in [6] (setting [17]). Moreover, the viability in assay [12] is 76.1% (inactive); in [13], 78.7% (inactive). Further, in assay [2], the Her2 level was 92.5% (inactive). Further, the differential viability (reversal) in [6] (H69AR cells + 2 uM doxorubicin) was 12% (inactive). The inhibition in assay [7] was 4.36% (inactive); in assay [8] it was -3% (inactive); in [14], 1.04% (inactive). The values for the growth inhibition in [9] and in assay [10] were -1.14% (inactive) and 6.89% (inactive), respectively. Further, the viability increase in [11] was -4.55% (inactive). Also, the RAM network inhibition in assay [15] was 0% (inactive).

Take `O=C(c1ccco1)N1CCN(C2=NS(=O)(=O)c3ccccc32)CC1`: the viability in [1] was 104%; in [3], 104% (inactive); in assay [4], 99.1% (inactive); in assay [5] it was 94.8% (inactive); in assay [6] (setting [16]), 90.8%; in assay [6] (setting [17]), 94.8%. Also, the viability was 93.1% (inactive) in assay [12] and 96.3% (inactive) in assay [13]. Besides, the Her2 level in assay [2] was 142% (inactive). Also, the differential viability (reversal) in [6] (H69AR cells + 2 uM doxorubicin) was 3.94% (inactive). The inhibition in assay [7] was -1.69% (inactive); in assay [8], -12.7% (inactive); in assay [14], 0.41% (inactive). Further, the values for the growth inhibition in [9] and in [10] were -13.5% (inactive) and -1.96% (inactive), respectively. The viability increase in assay [11] was -2.12% (inactive). For the same compound, the RAM network inhibition in assay [15] was 6.34% (inactive).

For the compound `CC(=O)N1c2c(cc(Br)cc2S(=O)(=O)NCC2COc3ccccc3O2)CC1C` (stereo not drawn), the viability in [1] is 97.5%; in assay [3], 97.5% (inactive); in [4], 88.9% (inactive); in assay [5] it was 81.7% (inactive); in assay [6] (setting [16]), 84.3%; in [6] (setting [17]), 81.7%. The viability in [12] is 83.2% (inactive); in assay [13], 81% (inactive). For the same compound, in assay [2], the Her2 level was 85% (inactive). Besides, the differential viability (reversal) in assay [6] (H69AR cells + 2 uM doxorubicin) was -2.64% (inactive). For the same compound, the inhibition is -5.34% (inactive) in assay [7], -2.06% (inactive) in [8] and 0.495% (inactive) in assay [14]. Besides, the growth inhibition is -0.935% (inactive) in assay [9] and 8.23% (inactive) in assay [10]. Besides, in [11], the viability increase is 0.21% (inactive). For the same compound, the RAM network inhibition in assay [15] was 0.61% (inactive).

`COc1cc2c(cc1OC)C(C)N(C(=O)Cn1ncc3c1-c1ccccc1OC3)CC2` (stereo not drawn): the viability in assay [1] was 90.5%; in [3], 90.5% (inactive); in [4], 111% (inactive); in assay [5] it was 87.2% (inactive); in assay [6] (setting [16]) it was 86.9%; in assay [6] (setting [17]) it was 87.2%. Further, the viability in assay [12] is 89.5% (inactive); in assay [13], 89.8% (inactive). For the same compound, the Her2 level in assay [2] was 104% (inactive). In addition, in [6] (H69AR cells + 2 uM doxorubicin), the differential viability (reversal) was 0.365% (inactive). The inhibition was -2.31% (inactive) in [7], 2.33% (inactive) in assay [8] and 0.41% (inactive) in assay [14]. In addition, the growth inhibition in [9] is -9.09% (inactive); in assay [10] it was -8.14% (inactive). Also, the viability increase in [11] was -2.56% (inactive). Further, the RAM network inhibition in [15] was 1.88% (inactive).
